IMPase cell inh: qHTS Assay for Identifying the Cell-Membrane Permeable IMPase Inhibitors. CHO-M1 cells, IP1 accumulation, HTRF TR-FRET ratio. inhibition (IP1 accumulation), % at 46.1 µM. 120,000 tested, under 10 active. AID 901, 2007; active = well fitted curve in the direction sought with a large enough effect in the signal ratio, not every such curve was filed as active; inconclusive = small, poorly fitted or top-dose-only effect, or a change in a side signal; inactive = no such curve, though single readings can be large or run the other way; the % refers to the signal ratio;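 note: cells stimulated with carbachol in lithium chloride buffer; higher means more IMPase inhibition seen as more IP1 and lower FRET ratio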
Target sequence (P97697 whole entry, looked up): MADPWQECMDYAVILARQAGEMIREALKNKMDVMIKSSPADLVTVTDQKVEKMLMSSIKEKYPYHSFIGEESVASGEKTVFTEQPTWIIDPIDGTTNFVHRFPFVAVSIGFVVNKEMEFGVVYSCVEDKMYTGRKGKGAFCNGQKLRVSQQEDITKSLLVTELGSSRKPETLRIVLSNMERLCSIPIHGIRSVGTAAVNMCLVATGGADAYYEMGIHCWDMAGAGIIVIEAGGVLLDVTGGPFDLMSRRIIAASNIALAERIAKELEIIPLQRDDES
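Measured: the HTRF emission ratio (665/620 nm) plus the 620 nm donor channel, each fitted to the Hill equation to give AC50. Cells were CHO-M1 given compounds up to 46 uM and a 30 min carbachol stimulation at 37C.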
IMPase Li cell: qHTS Assay for Identifying the Cell-Membrane Permeable IMPase Inhibitors: Potentiation with Lithium | CHO-M1 cells, IP1 TR-FRET (IP-One), carbachol + lithium | Potency, µM (top dose mostly 59.4 µM), usual class: inhibitors | 0.35% of 210,000 active;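 note: IP1 builds up when IMPase is blocked and the TR-FRET signal falls; nearly all actives have a fitted effect of over 50% in size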
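CHO cells stably expressing M1 receptor (2000/well, cultured 16–30 h) treated 30 min at 37C with compound plus low lithium. Cytosolic IP1 by TR-FRET (665/620 ratio and 620 channel) after 10 min lysis; AC50 by Hill fit.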
PNC inhibitor: High Content Assay for Compounds that inhibit the Assembly of the Perinucleolar Compartment | PC3M PTB-GFP, PNC prevalence imaging, 16 h; hits give low values | activity change (PNC), negative = inhibition, % at 10 µM | 3.1% of 140,000 active;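 active = readout at or below -70, meaning at least 70% loss of cells showing the perinucleolar compartment, a nuclear body marking cancer cells; inconclusive = readout between -30 and a set limit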
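Read-out is percentage of cells bearing a perinucleolar compartment, from automated 20x imaging of fixed, Hoechst-stained PC3M PTB-GFP cells. Cells were seeded 4 h, then exposed 16 h to compound (23 nl of library stock) in duplicate plates.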
ALOX12 inhib: qHTS Assay for Inhibitors of 12-hLO (12-human lipoxygenase); Polyunsaturated fatty acid lipoxygenase ALOX12 (Homo sapiens), P18054; purified 12-hLO, xylenol orange hydroperoxide absorbance; Potency, µM (doses to about 57.1 µM), usual class: inhibitors; 0.12% of 150,000 active; AID 1452, 2008; note: nearly all actives have a fitted effect of over 55% in size
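150 nM 12hLO, 25 mM Hepes pH 7.0 + 0.01% Triton X-100; cpd preinc 15 min RT; 40 uM arachidonic acid, 30 min RT; Fe-XO 30 min; A573/A405 ratio as read-out.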
ALDH1A1 block: qHTS Assay for Inhibitors of Aldehyde Dehydrogenase 1 (ALDH1A1); Aldehyde dehydrogenase 1A1 (Homo sapiens), P00352; Purified ALDH1A1, NADH fluorescence, propionaldehyde substrate; Potency, µM (doses to about 75.3 µM), usual class: inhibitors; 7.3% of 220,000 active; active = well fitted inhibition curve with a large enough effect, not every such curve was filed as active; inconclusive = small, poorly fitted or top-dose-only effect, or another doubt; inactive = no such curve, though single readings can be large or run the other way
HPGD inh: qHTS Assay for Inhibitors of HPGD (15-Hydroxyprostaglandin Dehydrogenase); 15-hydroxyprostaglandin dehydrogenase [NAD(+)] (Homo sapiens), P15428; Potency, µM, usual class: inhibitors; AID 894, 2007; 4.3% of 150,000 active; purified HPGD, NADH fluorescence kinetic, PGE2 substrate; active = well fitted inhibition curve with a large enough effect, not every such curve was filed as active; inconclusive = small, poorly fitted or top-dose-only effect, or another doubt; inactive = no such curve, though single readings can be large or run the other way
Target sequence (P15428 whole entry, looked up): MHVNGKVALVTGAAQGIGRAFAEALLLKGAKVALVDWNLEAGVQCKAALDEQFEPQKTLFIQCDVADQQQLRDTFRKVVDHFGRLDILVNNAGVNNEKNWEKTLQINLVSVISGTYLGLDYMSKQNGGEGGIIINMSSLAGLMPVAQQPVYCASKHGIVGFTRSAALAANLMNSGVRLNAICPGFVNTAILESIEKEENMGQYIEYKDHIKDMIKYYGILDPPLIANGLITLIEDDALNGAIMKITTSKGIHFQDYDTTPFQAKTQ
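20 nM HPGD preincubated 15 min at room temperature with compound in 50 mM Tris-HCl pH 8, 0.01% Tween 20. Started with 1 mM NAD+ and 30 uM prostaglandin E2; NADH fluorescence (360/450 nm) read 5 times over 30-s intervals, last minus first.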
A number is an active result; [ ] = dose if it differs, or a comment. This is a sample that favours compounds with a hit; in the whole collection about 11% have one here. Unless noted, calls come from the whole dose curve; as a rule, active = well fitted curve in the direction sought with a large enough effect; inconclusive = small, poorly fitted or top-dose-only effect, or another doubt; inactive = no such curve, though single readings can be large; an effect the other way counts as inactive or inconclusive.

`CNC1C(O)C(O[C@H]2C(O)[C@@H](OC3OC(CN)=CCC3N)[C@H](N)C[C@@H]2N)OC[C@]1(C)O` (some centres not stated) gave IMPase Li cell inactive, ALOX12 inhib inactive, ALDH1A1 block inactive and HPGD inh inactive.
For Cc1ccc(OCC(=O)Nc2ccc(F)cc2)cc1C the results were IMPase cell inh inactive, IMPase Li cell inactive, PNC inhibitor -100.0, ALOX12 inhib inactive, ALDH1A1 block inactive and HPGD inh inconclusive.
N=c1n(CCN2CCCC2)c2ccccc2n1CC(O)c1ccco1 (configuration not stated) was read as IMPase cell inh inactive, IMPase Li cell inactive, PNC inhibitor -92.3, ALOX12 inhib inactive, ALDH1A1 block inactive and HPGD inh inactive.
`COc1cccc2cc(C(=O)C3=C(O)C(=O)N(CCN4CCOCC4)C3c3cccs3)oc12` (configuration not stated) gave IMPase cell inh inactive, IMPase Li cell inconclusive, PNC inhibitor inactive, ALOX12 inhib inactive, ALDH1A1 block 25µM and HPGD inh inactive.
`CC1CN(S(=O)(=O)c2cccc(C(=O)OCC(=O)Nc3ccc4c(c3)OCO4)c2)CC(C)O1` (configuration not stated) gave IMPase cell inh inactive, IMPase Li cell inactive, PNC inhibitor inactive, ALOX12 inhib inactive, ALDH1A1 block 11.2µM and HPGD inh inactive.
Screening COc1ccc(N2CCN(C(c3cc4cc(C)ccc4[nH]c3=O)c3nnnn3Cc3ccccc3)CC2)cc1 (configuration not stated) returned IMPase cell inh inactive, IMPase Li cell inactive, PNC inhibitor inconclusive, ALOX12 inhib inactive, ALDH1A1 block 14µM and HPGD inh inactive.
COC(=O)N1C2CC3(C)C=C(C)OC1(C)C3c1ccccc12 (configuration not stated) was read as IMPase Li cell inactive, ALOX12 inhib inactive[11.4 µM], ALDH1A1 block inactive[13.5 µM] and HPGD inh inactive.
Screening O=C(CSc1nnnn1-c1ccccc1)Nc1ccc(Cl)cc1 returned IMPase cell inh inactive, IMPase Li cell inactive, PNC inhibitor inactive, ALOX12 inhib inactive, ALDH1A1 block inconclusive and HPGD inh inactive.
Screening O=C(CC1(O)C(=O)N(CCc2ccccc2)c2ccccc21)c1ccccn1 (configuration not stated) returned IMPase Li cell inactive and ALDH1A1 block inconclusive.
`Fc1ccccc1-c1n[nH]c(=S)n1CC1CCCO1` (configuration not stated) gave IMPase Li cell inactive and ALDH1A1 block inactive.
Screening CC(C)CCCC(C)C1CCC2C3CC(O)[C@@]4(O)CC(O)CC[C@@]4(C)C3CC[C@@]12C (some centres not stated) returned IMPase Li cell inactive, ALOX12 inhib inactive, ALDH1A1 block inactive and HPGD inh inactive.
Screening Clc1cccc(NCc2nnc(SCc3ccc(Cl)cc3Cl)o2)c1 returned IMPase cell inh inactive, IMPase Li cell inactive, PNC inhibitor -119, ALOX12 inhib inactive, ALDH1A1 block inactive and HPGD inh inactive.
For Cc1cc(=O)c2ccccc2n1CC(=O)NCc1ccccc1 the results were IMPase Li cell inactive, PNC inhibitor -96, ALOX12 inhib inactive, ALDH1A1 block inactive and HPGD inh inactive.
Screening Cc1ccc(/C=C2\SC(=S)N(/N=C/c3cc([N+](=O)[O-])ccc3O)C2=O)o1 returned IMPase Li cell inactive and ALDH1A1 block 7.08µM.
CC1CN(c2ncnc3c2oc2ccccc23)CC(C)O1 (configuration not stated) was read as IMPase cell inh inactive, IMPase Li cell inactive, PNC inhibitor inactive, ALOX12 inhib inactive, ALDH1A1 block inactive and HPGD inh inactive.
Screening COc1ccc(S(=O)(=O)NC(C)(C)CO)cc1-c1nnc2c3ccccc3c(C)nn12 returned IMPase cell inh inactive.
For CCOC(=O)CSc1nnc(-c2ccco2)n1-c1ccccc1 the results were IMPase cell inh inactive, IMPase Li cell inactive, PNC inhibitor inactive, ALOX12 inhib inactive, ALDH1A1 block 1.58µM and HPGD inh 31.6µM.
Screening COc1cc(-c2nnc(SCC(=O)N3CCCc4ccccc43)o2)cc(OC)c1OC returned IMPase cell inh inactive.
Oc1c(C=NCc2ccc(F)cc2)[nH]c2ccc(Br)c(Cl)c12 was read as IMPase cell inh inactive, IMPase Li cell inactive, PNC inhibitor inactive, ALOX12 inhib inactive, ALDH1A1 block 4.47µM and HPGD inh inconclusive.
Screening COc1ccc(C2C(C(=O)N3CCCCC3)CC(=O)N2c2ccc(OC)cc2)cc1 (configuration not stated) returned IMPase cell inh inactive, IMPase Li cell inactive, PNC inhibitor inactive, ALOX12 inhib inactive, ALDH1A1 block 14.1µM and HPGD inh inactive.
Screening Cc1ccc(S(=O)(=O)OCCc2ccccc2)cc1 returned IMPase Li cell inactive, ALDH1A1 block inactive and HPGD inh inactive.
For Cc1ccc2ccc(C(Nc3ccccn3)c3ccccc3)c(O)c2n1 (configuration not stated) the results were IMPase cell inh inactive, IMPase Li cell inactive, PNC inhibitor -82, ALOX12 inhib inactive, ALDH1A1 block inactive and HPGD inh inactive.
For Cc1ccc(Cn2cnc3c(nnn3Cc3ccc(Cl)cc3)c2=O)cc1 the results were IMPase cell inh inactive, IMPase Li cell inactive, PNC inhibitor inactive, ALOX12 inhib inactive, ALDH1A1 block inactive and HPGD inh inactive.
Screening CC(=O)Nc1ccc(S(=O)(=O)N2CCN(C)CC2)cc1 returned IMPase cell inh inactive, IMPase Li cell inactive, PNC inhibitor inactive, ALOX12 inhib inactive, ALDH1A1 block inactive and HPGD inh inactive.
For O=[N+]([O-])c1ccc(Sc2n[nH]c(-c3ccccc3)n2)nc1 the results were IMPase cell inh inactive, IMPase Li cell inactive, PNC inhibitor inactive, ALOX12 inhib inactive, ALDH1A1 block inactive and HPGD inh 8.9µM.
Oc1ccc(Cc2nccc3cc(O)c(O)cc23)cc1O was read as IMPase Li cell inactive, ALOX12 inhib inactive[11.4 µM], ALDH1A1 block inactive[13.5 µM] and HPGD inh inactive.
CC/C=C\C/C=C\C/C=C\C/C=C\C/C=C\CCCC(=O)O was read as IMPase Li cell inactive, ALOX12 inhib inactive, ALDH1A1 block inactive and HPGD inh inactive.
For Cn1cc(C=C2C(=O)CC(C)(C)CC2=O)c2ccccc21 the results were IMPase cell inh inactive, IMPase Li cell inactive, PNC inhibitor inactive, ALOX12 inhib inactive, ALDH1A1 block 1.3µM and HPGD inh inactive.
`Cc1cccc(N(CC(=O)Nc2ccc(CC#N)cc2)S(C)(=O)=O)c1` gave IMPase cell inh inactive, IMPase Li cell inactive, PNC inhibitor -84.2, ALOX12 inhib inactive, ALDH1A1 block inactive and HPGD inh inactive.
For CC(=O)c1cccc(NC(=S)NC(=O)Cc2ccccc2)c1 the results were IMPase Li cell inactive and ALDH1A1 block inconclusive.
Screening Cc1noc(C)c1C(=O)N1CCC2(CCCN(Cc3nccs3)C2)CC1 returned IMPase Li cell inactive, ALOX12 inhib inactive, ALDH1A1 block inactive and HPGD inh inactive.
Cc1ccc(O)c(C(=O)c2cnc3onc(-c4ccc(F)cc4)c3c2)c1 was read as IMPase Li cell inactive, PNC inhibitor inactive, ALOX12 inhib inactive, ALDH1A1 block 14.1µM and HPGD inh 12.6µM.
For CC1=CN2C(=NC(=O)CC2(C)C(=O)N(CC(=O)NC2CCCC2)c2ccccc2C)C=C1 (configuration not stated) the results were IMPase cell inh inactive, IMPase Li cell inactive, PNC inhibitor -100.0, ALOX12 inhib inactive, ALDH1A1 block inconclusive and HPGD inh inconclusive.
For CCn1nnnc1SCC(=O)Nc1nc2ccc(OC)cc2s1 the results were IMPase cell inh inactive, IMPase Li cell inactive, PNC inhibitor -100, ALOX12 inhib inactive, ALDH1A1 block inactive and HPGD inh inactive.
